In ChEMBL document CHEMBL2218924, “A broad activity screen in support of a chemogenomic map for kinase signalling research and drug discovery” (Biochem J, 2013):

Each molecule was assayed against Protein kinase C eta type (Homo sapiens) (UniProt P24723). Conditions: at 1 µM; call rule not given here.
Chain of Protein kinase C eta type (Homo sapiens) (P24723 whole entry): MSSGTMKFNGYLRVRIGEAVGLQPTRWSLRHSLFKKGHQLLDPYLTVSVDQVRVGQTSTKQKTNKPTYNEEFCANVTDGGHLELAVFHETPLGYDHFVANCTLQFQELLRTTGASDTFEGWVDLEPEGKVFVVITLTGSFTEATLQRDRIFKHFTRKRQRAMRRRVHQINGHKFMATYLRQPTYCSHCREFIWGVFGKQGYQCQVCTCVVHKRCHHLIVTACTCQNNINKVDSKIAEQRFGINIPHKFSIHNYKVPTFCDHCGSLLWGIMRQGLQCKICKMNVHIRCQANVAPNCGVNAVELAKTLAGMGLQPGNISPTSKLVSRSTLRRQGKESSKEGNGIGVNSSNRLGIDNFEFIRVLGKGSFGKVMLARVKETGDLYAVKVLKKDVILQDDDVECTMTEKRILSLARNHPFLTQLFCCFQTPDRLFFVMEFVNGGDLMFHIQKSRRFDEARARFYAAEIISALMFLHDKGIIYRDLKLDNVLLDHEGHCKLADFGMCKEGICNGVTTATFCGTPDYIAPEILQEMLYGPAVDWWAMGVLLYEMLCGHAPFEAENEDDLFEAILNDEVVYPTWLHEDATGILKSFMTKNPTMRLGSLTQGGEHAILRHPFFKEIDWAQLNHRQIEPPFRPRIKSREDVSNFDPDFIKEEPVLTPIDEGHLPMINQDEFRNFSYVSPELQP
Molecule `O=S(=O)(NCCNC/C=C/c1ccc(Br)cc1)c1cccc2cnccc12` has a residual activity of 66%.
`O=C(c1ccccc1)c1ccc(N2CCOCC2)cc1O` showed a residual activity of 116%.
`NC(=O)c1ccc(-c2nc(-c3ccc4c(c3)OCCO4)c(-c3ccccn3)[nH]2)cc1` was tested, and the residual activity was 94%.
Molecule `O=C1NC(=O)C(c2cn(CCCn3ccnc3)c3ccccc23)=C1Nc1ccccc1` has a residual activity of 15%.
With `O=C1NC(=O)C(c2c[nH]c3ccccc23)=C1c1c[nH]c2ccccc12` the residual activity was 68%.
`CCCCc1c(-c2ccc(O)cc2)[nH]c2nccnc12` gave a residual activity of 96%.

What follows are molecules tested against Protein kinase C eta type (Homo sapiens) (UniProt P24723). Conditions: at 10 µM.
With `O=c1cc(N2CCOCC2)oc2c(-c3ccccc3)cccc12` the residual activity was 66%.
Work on `Cn1sc(=O)n(Cc2ccccc2)c1=O` yielded a residual activity of 17%.
With `Nc1nc(Nc2ccc(S(N)(=O)=O)cc2)nn1C(=O)c1c(F)cccc1F` the residual activity was 64%.
`N#C/C(=C\c1ccc(O)c(O)c1)C(=O)NCc1ccccc1` showed a residual activity of 82%.
For `Nc1n[nH]c2nc3ccccc3nc12`, the residual activity was 68%.
Work on `O=C1Cc2c([nH]c3ccc(Br)cc23)-c2ccccc2N1` yielded a residual activity of 94%.
`COc1cc2c(cc1OC)-c1n[nH]c(Nc3cccc(F)c3)c1C2` was tested, and the residual activity was 70%.
Work on `CSc1nc(-c2ccc(F)cc2)c(-c2ccnc(NC(C)c3ccccc3)c2)[nH]1` (stereo unspecified) yielded a residual activity of 73%.
`NC(=O)c1cccc(-c2cc(Nc3ccc(OC(F)(F)F)cc3)ncn2)c1` gave a residual activity of 91%.
Molecule `Nc1nccc(-c2c(-c3ccc(F)cc3)ncn2C2CCNCC2)n1` has a residual activity of 70%.
`CN([C@@H](Cc1ccc(OS(=O)(=O)c2cccc3cnccc23)cc1)C(=O)N1CCN(c2ccccc2)CC1)S(=O)(=O)c1cccc2cnccc12` showed a residual activity of 100%.
`O=c1c(-c2ccc(F)cc2)c(-c2ccncc2)[nH]n1-c1ccc(Cl)cc1` gave a residual activity of 72%.
`COc1cc2ncnc(Nc3cccc(Cl)c3)c2cc1OC` gave a residual activity of 108%.
`COc1ccc(-c2cnc3c(-c4ccsc4)cnn3c2)cc1` was tested, and the residual activity was 76%.
`O=S(=O)(c1cccc2cnccc12)N1CCCNCC1` was tested, and the residual activity was 26%.
With `COc1cc2nccc(Oc3ccc(NC(=O)Nc4cc(C)on4)c(Cl)c3)c2cc1OC` the residual activity was 79%.
`O=S(=O)(NCCNC/C=C/c1ccc(Br)cc1)c1cccc2cnccc12` showed a residual activity of 15%.
For `O=C(c1ccccc1)c1ccc(N2CCOCC2)cc1O`, the residual activity was 83%.
Work on `NC(=O)c1ccc(-c2nc(-c3ccc4c(c3)OCCO4)c(-c3ccccn3)[nH]2)cc1` yielded a residual activity of 88%.
For `O=C1NC(=O)C(c2cn(CCCn3ccnc3)c3ccccc23)=C1Nc1ccccc1`, the residual activity was 2%.
Work on `O=C1NC(=O)C(c2c[nH]c3ccccc23)=C1c1c[nH]c2ccccc12` yielded a residual activity of 17%.
With `CCCCc1c(-c2ccc(O)cc2)[nH]c2nccnc12` the residual activity was 77%.
With `O=C1Nc2ccccc2/C1=C\c1c(Cl)[nH]c2ccccc12` the residual activity was 80%.

The molecules below were run against Protein kinase C theta type (Homo sapiens) (UniProt Q04759). Conditions: at 1 µM.
Chain of Protein kinase C theta type (Homo sapiens) (Q04759 whole entry, looked up): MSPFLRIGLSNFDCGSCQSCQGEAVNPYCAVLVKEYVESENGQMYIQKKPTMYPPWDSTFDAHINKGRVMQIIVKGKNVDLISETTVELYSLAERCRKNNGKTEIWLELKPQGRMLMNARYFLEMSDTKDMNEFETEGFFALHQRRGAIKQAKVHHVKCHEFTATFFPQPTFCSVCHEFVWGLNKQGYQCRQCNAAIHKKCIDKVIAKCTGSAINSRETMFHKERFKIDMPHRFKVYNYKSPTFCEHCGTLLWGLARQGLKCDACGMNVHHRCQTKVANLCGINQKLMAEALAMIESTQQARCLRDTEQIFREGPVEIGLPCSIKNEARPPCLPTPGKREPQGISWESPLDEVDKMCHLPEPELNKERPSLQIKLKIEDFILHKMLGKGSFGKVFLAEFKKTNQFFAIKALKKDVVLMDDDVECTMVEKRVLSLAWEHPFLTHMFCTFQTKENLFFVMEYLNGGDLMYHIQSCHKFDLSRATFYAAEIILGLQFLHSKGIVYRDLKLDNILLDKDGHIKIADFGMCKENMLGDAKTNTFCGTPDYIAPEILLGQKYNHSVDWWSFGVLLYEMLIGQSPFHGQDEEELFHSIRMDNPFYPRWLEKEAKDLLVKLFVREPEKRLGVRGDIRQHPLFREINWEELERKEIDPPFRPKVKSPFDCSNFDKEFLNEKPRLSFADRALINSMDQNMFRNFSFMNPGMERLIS
`Cn1sc(=O)n(Cc2ccccc2)c1=O` showed a residual activity of 89%.
`Nc1nc(Nc2ccc(S(N)(=O)=O)cc2)nn1C(=O)c1c(F)cccc1F` gave a residual activity of 30%.
`O=C1Cc2c([nH]c3ccc(Br)cc23)-c2ccccc2N1` was tested, and the residual activity was 49%.
In the case of `CSc1nc(-c2ccc(F)cc2)c(-c2ccnc(NC(C)c3ccccc3)c2)[nH]1` (stereo unspecified), the residual activity is reported as 101%.
`COc1cc2ncnc(Nc3cccc(Cl)c3)c2cc1OC` was tested, and the residual activity was 105%.
In the case of `Cc1cc(C)c(/C=C2\C(=O)Nc3ccccc32)[nH]1`, the residual activity is reported as 103%.
For `COc1cc2nccc(Oc3ccc(NC(=O)Nc4cc(C)on4)c(Cl)c3)c2cc1OC`, the residual activity was 100%.
For `O=S(=O)(NCCNC/C=C/c1ccc(Br)cc1)c1cccc2cnccc12`, the residual activity was 61%.
`O=C1NC(=O)C(c2cn(CCCn3ccnc3)c3ccccc23)=C1Nc1ccccc1` was tested, and the residual activity was 3%.
`O=C1NC(=O)C(c2c[nH]c3ccccc23)=C1c1c[nH]c2ccccc12` showed a residual activity of 5%.
`O=C1Nc2ccccc2/C1=C\c1c(Cl)[nH]c2ccccc12` gave a residual activity of 81%.

The molecules below were run against Protein kinase C theta type (Homo sapiens) (UniProt Q04759). Conditions: at 10 µM.
`Cn1sc(=O)n(Cc2ccccc2)c1=O` was tested, and the residual activity was 85%.
In the case of `Nc1nc(Nc2ccc(S(N)(=O)=O)cc2)nn1C(=O)c1c(F)cccc1F`, the residual activity is reported as 20%.
`Nc1n[nH]c2nc3ccccc3nc12` showed a residual activity of 85%.
`O=C1Cc2c([nH]c3ccc(Br)cc23)-c2ccccc2N1` gave a residual activity of 31%.
With `COc1cc2c(cc1OC)-c1n[nH]c(Nc3cccc(F)c3)c1C2` the residual activity was 81%.
In the case of `CSc1nc(-c2ccc(F)cc2)c(-c2ccnc(NC(C)c3ccccc3)c2)[nH]1` (stereo unspecified), the residual activity is reported as 72%.
`O=c1c(-c2ccc(F)cc2)c(-c2ccncc2)[nH]n1-c1ccc(Cl)cc1` gave a residual activity of 71%.
Molecule `COc1cc2ncnc(Nc3cccc(Cl)c3)c2cc1OC` has a residual activity of 101%.
`O=S(=O)(c1cccc2cnccc12)N1CCCNCC1` was tested, and the residual activity was 67%.
Work on `COc1cc2nccc(Oc3ccc(NC(=O)Nc4cc(C)on4)c(Cl)c3)c2cc1OC` yielded a residual activity of 98%.
For `O=S(=O)(NCCNC/C=C/c1ccc(Br)cc1)c1cccc2cnccc12`, the residual activity was 17%.
Work on `O=C1NC(=O)C(c2cn(CCCn3ccnc3)c3ccccc23)=C1Nc1ccccc1` yielded a residual activity of 2%.
Work on `O=C1NC(=O)C(c2c[nH]c3ccccc23)=C1c1c[nH]c2ccccc12` yielded a residual activity of 2%.
`O=C1Nc2ccccc2/C1=C\c1c(Cl)[nH]c2ccccc12` showed a residual activity of 71%.

Each molecule was assayed against T1, Protein kinase C iota type (Homo sapiens) (UniProt P41743). Conditions: at 1 µM.
T1 sequence (whole entry): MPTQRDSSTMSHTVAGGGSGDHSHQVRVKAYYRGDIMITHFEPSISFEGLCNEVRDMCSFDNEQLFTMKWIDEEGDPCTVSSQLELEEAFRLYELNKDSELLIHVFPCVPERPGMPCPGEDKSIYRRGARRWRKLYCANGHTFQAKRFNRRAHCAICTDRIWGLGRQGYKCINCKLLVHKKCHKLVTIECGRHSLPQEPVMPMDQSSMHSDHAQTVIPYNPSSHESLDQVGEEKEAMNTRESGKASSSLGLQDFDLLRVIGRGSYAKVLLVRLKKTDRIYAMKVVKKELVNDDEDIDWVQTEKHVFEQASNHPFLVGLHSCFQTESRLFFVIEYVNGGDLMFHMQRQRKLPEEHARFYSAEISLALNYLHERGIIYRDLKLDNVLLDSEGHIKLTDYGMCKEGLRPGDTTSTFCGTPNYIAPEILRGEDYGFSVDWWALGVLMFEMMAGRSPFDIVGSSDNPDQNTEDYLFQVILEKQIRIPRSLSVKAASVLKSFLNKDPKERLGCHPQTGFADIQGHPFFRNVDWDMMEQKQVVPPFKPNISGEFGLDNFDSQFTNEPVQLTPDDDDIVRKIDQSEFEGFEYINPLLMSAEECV
With `COc1ccc(CNC(=O)Nc2ncc([N+](=O)[O-])s2)cc1` the residual activity was 110% (inactive).
For `Cn1sc(=O)n(Cc2ccccc2)c1=O`, the residual activity was 87% (inactive).
In the case of `Nc1nc(Nc2ccc(S(N)(=O)=O)cc2)nn1C(=O)c1c(F)cccc1F`, the residual activity is reported as 109% (inactive).
With `NC(=O)c1cccc(-c2cc(Nc3ccc(OC(F)(F)F)cc3)ncn2)c1` the residual activity was 92% (inactive).
With `COc1ccc(-c2cnc3c(-c4ccsc4)cnn3c2)cc1` the residual activity was 81% (inactive).
With `O=C(c1ccccc1)c1ccc(N2CCOCC2)cc1O` the residual activity was 78% (inactive).
For `O=C1NC(=O)C(c2c[nH]c3ccccc23)=C1c1c[nH]c2ccccc12`, the residual activity was 116% (inactive).
